# Experimental data as given in PubChem BioAssay.
# “And” between values parts separate entries of the source, which are not always exact repeats. Identical values can stand only once. The source made the active and inactive calls.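 How the source made its calls, unless noted: active means compounds killing one labelled cell type while sparing the other, by normalised counts and ratio limits, not self-fluorescent; inactive means the rest.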
# Experiments:
# [1] = EMT-state selective cytotoxicity in co-culture – imaging, PC-3E GFP, TEM4-18 mCherry, primary screen (AID 1345086); conditions: PC-3E GFP / TEM4-18 mCherry co-culture, imaging cell counts, at 1 µM; for red/green cell ratio (normalised): actives lie on both sides;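 on all read-outs here: cells exposed to compound for 72 h before imaging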;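 on red/green cell ratio (normalised): normalised mesenchymal count divided by normalised epithelial count so high means epithelial killing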
# [2] = P. berghei load reduction in hepatocytes – cell-based, HepG2, luciferase luminescence, HepG2 viability, primary screen (AID 624349; in the data active means parasite load remaining mostly below about 12%, no sharp cut-off; inactive means mostly above about 10%;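 further: 100% = mean of DMSO negative control wells on the same plate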); conditions: P. berghei liver stage in HepG2, luciferase luminescence, concentration not given here; parasite load remaining: stronger effect = lower value; viability: measured here: HepG2 viability without parasites
# [3] = system: Aerobactin synthetase IucA (Klebsiella pneumoniae hvKP1); assay: IucA enzyme inhibition, primary screen, biochemical, Spectrum library (AID 1346200; call rule not given here;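 further: 100% = wells without compound and 0% = wells lacking enzyme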); conditions: malachite green pyrophosphate, A620, at 8 µM, stronger effect = lower value
# [4] = viability loss with induced miR-34 in A549 – imaging, A549 dox-inducible miR-34, nuclei and caspase counts, primary screen (AID 1347080;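 active means compounds whose cell count with miR-34 switched on is under 0.7 times the count with it off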); conditions: A549 miR-34 inducible, Hoechst nuclei count, 48 h
# [5] = galactose survival enhancers in mitochondrial complex I cybrids – cell-based, galactose medium, ATP luminescence, primary screen (AID 1645843;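 active means z-score of at least 1.8 in each of two replicates, scored against plate mean and spread of sample wells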;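 further: positive z means more ATP and so rescue of galactose-driven cybrid death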); conditions: complex I mutant cybrid cells, 72 h, stronger effect = higher value
# [6] = counts scaled to control wells, 1 = unselective
# [7] = measured here: epithelial PC-3E GFP cell survival
# [8] = measured here: mesenchymal TEM4-18 mCherry cell survival
smiles,measurement,setting,value
COc1cc(O)c(C(=O)O)c(-c2cc(O)c(O)cc2C)c1,red/green cell ratio (normalised),[1]; [6],1.12 (inactive)
same,normalised cell number,[1]; [7],0.82
same,normalised cell number,[1]; [8],0.92
COc1cc2c(cc1OC)[C@@]13CCN4CC5=CCOC6CC(=O)N2C1[C@H]6[C@H]5C[C@H]43 (stereo partly drawn),parasite load remaining,[2],97.7% (inactive) and 56.5% (inactive)
same,viability,[2],63.5% and 87.4%
same,red/green cell ratio (normalised),[1],1.35 (inactive)
same,red/green cell ratio (normalised),[1]; [6],0.96 (inactive)
same,normalised cell number,[1]; [7],1.05 and 0.91
same,normalised cell number,[1]; [8],1.02 and 1.23
same,activity remaining,[3],105% (inactive)
same,fold change,[4]; stronger effect = lower value,0.942 (inactive)
same,fold change,[4]; measured here: relative caspase fold change +Dox/-Dox,2.52
same,cell count,"[4]; measured here: total cells with miR-34 induction, stronger effect = lower value",11600
same,cell count,[4]; measured here: total cells without miR-34 induction,12300
CC(=O)OCC1=C(C(=O)O)N2C(=O)[C@@H](N)C2SC1 (stereo partly drawn),red/green cell ratio (normalised),[1],1.18 (inactive)
same,normalised cell number,[1]; [7],0.96
same,normalised cell number,[1]; [8],1.14
CC1OC(=O)[C@@H](C(C)C)NC(=O)C(C(C)C)OC(=O)[C@H](C(C)C)NC(=O)C(C)OC(=O)[C@@H](C(C)C)NC(=O)C(C(C)C)OC(=O)[C@H](C(C)C)NC(=O)C(C)OC(=O)[C@@H](C(C)C)NC(=O)C(C(C)C)OC(=O)[C@H](C(C)C)NC1=O (stereo partly drawn),red/green cell ratio (normalised),[1],0.92 (inactive)
same,normalised cell number,[1]; [7],0.32
same,normalised cell number,[1]; [8],0.29
same,activity remaining,[3],122% (inactive)
C/C1=C\[C@@H](C)C/C=C/[C@H]2[C@@H]3O[C@]3(C)[C@@H](C)[C@H]3[C@H](Cc4c[nH]c5ccccc45)NC(=O)[C@]32C(=O)/C=C/C(=O)[C@@H]1O,red/green cell ratio (normalised),[1]; [6],0.89 (inactive)
same,normalised cell number,[1]; [7],1.11
same,normalised cell number,[1]; [8],1
CN1C(=O)c2ccccc2NC(=O)[C@@H]1Cc1ccccc1,red/green cell ratio (normalised),[1]; [6],1.03 (inactive)
same,normalised cell number,[1]; [7],1.1
same,normalised cell number,[1]; [8],1.13
Fc1ccc(N2CCNCC2)c(F)c1,red/green cell ratio (normalised),[1],1.03 (inactive)
same,normalised cell number,[1]; [7],1.01
same,normalised cell number,[1]; [8],1.04
C[N+]12CC[C@@]34c5ccccc5N5C(=O)CC6OCC=C(C1)[C@@H](CC32)[C@@H]6C54 (stereo partly drawn),red/green cell ratio (normalised),[1]; [6],1.07 (inactive)
same,normalised cell number,[1]; [7],0.95
same,normalised cell number,[1]; [8],1.01
NCCc1c[nH]c2ccc(O)cc12,parasite load remaining,[2],63.9% (inactive) and 71.4% (inactive)
same,viability,[2],113% and 89.1%
same,red/green cell ratio (normalised),[1],1.02 (inactive)
same,normalised cell number,[1]; [7],0.95
same,normalised cell number,[1]; [8],0.96
same,z-score,[5],0.29 (inactive) and 0.4 (inactive)
CC[C@H]1CN2CCC1C[C@@H]2[C@H](O)c1ccnc2ccc(OC)cc12 (stereo partly drawn),red/green cell ratio (normalised),[1]; [6],0.88 (inactive)
same,normalised cell number,[1]; [7],1.22
same,normalised cell number,[1]; [8],1.07
COc1cc2c(cc1OC)[C@@H]1C(=O)c3ccc4c(c3O[C@@H]1CO2)CC(C(C)C)O4 (stereo partly drawn),red/green cell ratio (normalised),[1],1.13 (inactive)
same,normalised cell number,[1]; [7],0.56
same,normalised cell number,[1]; [8],0.64
same,activity remaining,[3],114% (inactive)
C[C@]12[C@H](O)CC3C(CC[C@@H]4C[C@@H](O)CC[C@]34C)[C@@]1(O)CC[C@@H]2C1=CC(=O)OC1 (stereo partly drawn),red/green cell ratio (normalised),[1],0.53 (inactive)
same,normalised cell number,[1]; [7],0.38
same,normalised cell number,[1]; [8],0.2
O=C1NCC[C@H]1O,red/green cell ratio (normalised),[1]; [6],0.95 (inactive)
same,normalised cell number,[1]; [7],1.13
same,normalised cell number,[1]; [8],1.08
CCC(C)C1C(=O)OC(C(C)C)C(=O)N(C)C(C(C)C)C(=O)OC(C(C)C)C(=O)N(C)C(C(C)C)C(=O)OC(C(C)C)C(=O)N1C (stereo not drawn),red/green cell ratio (normalised),[1]; [6],0.98 (inactive) and 0.86 (inactive)
same,normalised cell number,[1]; [7],1.02 and 0.67
same,normalised cell number,[1]; [8],1 and 0.58
C[C@]12CCC3C(CC[C@@H]4CC(=O)CC[C@]34C)C1CCC2=O (stereo partly drawn),red/green cell ratio (normalised),[1],1.04 (inactive)
same,normalised cell number,[1]; [7],0.88
same,normalised cell number,[1]; [8],0.91
CN(CCC(N)CC(=O)N[C@H]1C=CC(n2ccc(N)nc2=O)O[C@@H]1C(=O)O)C(=N)N (stereo partly drawn),red/green cell ratio (normalised),[1]; [6],0.77 (inactive)
same,normalised cell number,[1]; [7],1.2
same,normalised cell number,[1]; [8],0.93
same,activity remaining,[3],109% (inactive)
C[C@H]1COc2c(N3CCNCC3)c(F)cc3c(=O)c(C(=O)O)cn1c23,red/green cell ratio (normalised),[1]; [6],0.98 (inactive)
same,normalised cell number,[1]; [7],1.08
same,normalised cell number,[1]; [8],1.06
Cc1cc(O)cc2oc(=O)c3c(O)cc(O)cc3c12,red/green cell ratio (normalised),[1]; [6],0.89 (inactive)
same,normalised cell number,[1]; [7],0.99
same,normalised cell number,[1]; [8],0.88
CC1NCCc2cc(O)c(O)cc21 (stereo not drawn),red/green cell ratio (normalised),[1]; [6],0.96 (inactive)
same,normalised cell number,[1]; [7],1.11
same,normalised cell number,[1]; [8],1.06
C[C@]12CCC3C(CC[C@H]4C[C@H](O)CC[C@]34C)C1CCC2=O (stereo partly drawn),red/green cell ratio (normalised),[1],1.16 (inactive)
same,normalised cell number,[1]; [7],0.84
same,normalised cell number,[1]; [8],0.97
O=C1CC2OCC=C3CN4CC[C@]56c7ccccc7N1C5[C@H]2[C@@H]3CC46 (stereo partly drawn),red/green cell ratio (normalised),[1]; [6],1.12 (inactive)
same,normalised cell number,[1]; [7],1.02
same,normalised cell number,[1]; [8],1.14
CCSCCC(N)C(=O)O (stereo not drawn),red/green cell ratio (normalised),[1],0.84 (inactive)
same,normalised cell number,[1]; [7],1.26
same,normalised cell number,[1]; [8],1.06
CC(C)[C@@H]1CC[C@](O)(CCl)[C@@H]2C(=O)OCC(C(=O)O)=C[C@H]21,red/green cell ratio (normalised),[1]; [6],0.96 (inactive)
same,normalised cell number,[1]; [7],1
same,normalised cell number,[1]; [8],0.96
C[C@@H]1CC(Cl)CC[C@H]1C(=O)OC(C)(C)C (stereo partly drawn),red/green cell ratio (normalised),[1],1.02 (inactive)
same,normalised cell number,[1]; [7],1.09
same,normalised cell number,[1]; [8],1.12
same,activity remaining,[3],119% (inactive)
N#Cc1c(Cl)nc(NC2CC2)c2ccccc12,red/green cell ratio (normalised),[1]; [6],0.69 (inactive)
same,normalised cell number,[1]; [7],1.32
same,normalised cell number,[1]; [8],0.91
C/C=C(\C)C(=O)O[C@H]1C[C@@H](OC(C)=O)[C@@]2(C(=O)OC)CO[C@@H]3C2[C@]12CO[C@](O)(C(=O)OC)[C@H]2[C@](C)(C12O[C@@]1(C)[C@H]1C[C@H]2OC2OC=C[C@@]21O)[C@@H]3O (stereo partly drawn),red/green cell ratio (normalised),[1]; [6],1.21 (inactive)
same,normalised cell number,[1]; [7],0.89
same,normalised cell number,[1]; [8],1.08
